A selection: hits, their analogues and other compounds. The true share with any hit is near 6.2%.
AHR act: activates the human aryl hydrocarbon receptor; AHR-responsive luciferase reporter cells, luminescence; activation, % at 5 µM; actives 2.5% (n = 320,000); in the data active = activation above about 47%;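 note: 0% = vehicle wells and 100% = reference agonist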
Target sequence (P35869 whole entry, looked up): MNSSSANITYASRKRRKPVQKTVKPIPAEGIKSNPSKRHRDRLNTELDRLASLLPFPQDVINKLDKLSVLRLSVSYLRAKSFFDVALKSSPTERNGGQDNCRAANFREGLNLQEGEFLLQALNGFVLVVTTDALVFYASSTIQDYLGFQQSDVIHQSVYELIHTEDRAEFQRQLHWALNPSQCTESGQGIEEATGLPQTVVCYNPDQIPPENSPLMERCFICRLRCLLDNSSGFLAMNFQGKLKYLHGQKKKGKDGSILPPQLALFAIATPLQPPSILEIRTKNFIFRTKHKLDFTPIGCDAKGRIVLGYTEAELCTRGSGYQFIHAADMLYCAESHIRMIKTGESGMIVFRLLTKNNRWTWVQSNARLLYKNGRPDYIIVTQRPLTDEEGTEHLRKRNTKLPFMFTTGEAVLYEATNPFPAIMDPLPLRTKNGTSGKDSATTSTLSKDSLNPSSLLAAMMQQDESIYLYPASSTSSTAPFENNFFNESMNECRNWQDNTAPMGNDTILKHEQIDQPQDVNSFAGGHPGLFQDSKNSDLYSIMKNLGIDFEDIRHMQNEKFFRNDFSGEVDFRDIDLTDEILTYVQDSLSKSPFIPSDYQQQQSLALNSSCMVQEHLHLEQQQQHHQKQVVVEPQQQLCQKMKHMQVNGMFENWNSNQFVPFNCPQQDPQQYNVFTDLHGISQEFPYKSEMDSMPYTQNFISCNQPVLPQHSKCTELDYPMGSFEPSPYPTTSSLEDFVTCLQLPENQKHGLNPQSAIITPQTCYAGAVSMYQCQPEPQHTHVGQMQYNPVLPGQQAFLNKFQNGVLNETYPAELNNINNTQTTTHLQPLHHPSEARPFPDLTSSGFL
H9c2 protect: protects H9c2 cardiomyocytes from peroxide injury; H2O2 injury protection, ATPLite, 2 h; protection from H2O2 cell death, % at 20 µM; actives 0.63% (n = 360,000);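 active = compounds giving at least 50% protection of heart cells from peroxide-induced death in the single-dose screen, raw or plate-pattern-corrected value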;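 note: 0% = DMSO wells with peroxide and 100% = DMSO wells without peroxide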
Mot1-301 SUMO: SUMOylation pathway inhibition by Mot1-301 growth rescue; S. cerevisiae Mot1-301 growth rescue, ATP luminescence, 38.5C; percent above DMSO median, 100 means doubled; growth rescue, % at 18.8 µM; actives 1% (n = 320,000); AID 2716;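 active = every valid replicate shows activation above 250% relative to neutral control wells; inactive = the rest, any valid replicate at or below 250%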;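 note: OY570 slx delta 5 strain wells were the positive control but not used for scaling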
NTR1 agonist: agonists of human neurotensin receptor NTR1; actives 0.17% (n = 330,000); NTR1-U2OS beta-arrestin-GFP spot imaging, agonist mode; activation, % at 20 µM; P30989; AID 493036;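 active = activation at or above 40% of the spot to cytoplasm intensity ratio, with at least 20 cells analyzed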;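 note: 0% = DMSO without peptide and 100% = 100 nM NTR1 peptide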
AI-2 QS modul: Vibrio harveyi AI-2 quorum sensing modulation; Vibrio harveyi JMH597 AI-2 luminescence/OD600 ratio, 9 h; hits give low values; strain lacks LuxN and CqsS sensors; 0 = neutral-control median; activity change, % at 7.5 µM; actives 0.4% (n = 300,000); AID 2094; in the data active = activity change below about -75%, passing the limit was not always enough;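 note: luminescence divided by OD600 gain over 9 h not by final OD600 alone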
GRIN3A LBD mod: modulators (binders) of human NR3A ligand-binding domain; Tm shift relative to glycine control, % at 25 µM; actives 2.5% (n = 340,000); NR3A LBD differential scanning fluorimetry, Tm shift; 0% = protein alone, 100% = glycine-bound protein; AID 1259313;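 active = melting temperature shift of at least 10% of the positive control shift, at one fixed dose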
* = called active by the depositor.

Results for COc1ccc(NC(=O)c2ccccc2NS(=O)(=O)c2ccc(C)cc2)c([N+](=O)[O-])c1 ?
AHR act: 5; H9c2 protect: -2; Mot1-301 SUMO: 823*; NTR1 agonist: 2; AI-2 QS modul: 3; GRIN3A LBD mod: -1

Results for CCOC(=O)c1c(C)[nH]c2ccc(O)cc12 ?
AHR act: 65*; H9c2 protect: -12; Mot1-301 SUMO: -2; NTR1 agonist: -2; AI-2 QS modul: 13; GRIN3A LBD mod: 26*

How did COc1ccc(C(=O)Nc2nc3ccccc3c(=O)[nH]2)cc1 do in these assays?
AHR act: 74*; H9c2 protect: 0; Mot1-301 SUMO: 1; NTR1 agonist: 0; AI-2 QS modul: 13; GRIN3A LBD mod: -8

What do the screens show for `COc1ccc(NC(=S)Nc2ccc(C)c(Cl)c2)cc1OC`?
AHR act: 5; H9c2 protect: -9; Mot1-301 SUMO: 6; NTR1 agonist: 1; AI-2 QS modul: 4; GRIN3A LBD mod: 13*

How did Cc1ccc(C(=O)N2CCN(c3cccc(C)c3C)CC2)cc1S(=O)(=O)N1CCOCC1 do in these assays?
AHR act: -1; H9c2 protect: -8; Mot1-301 SUMO: 3; NTR1 agonist: 2; GRIN3A LBD mod: -1

What do the screens show for `Cc1ccc(NC(=S)N/N=C/c2ccc(Cl)c([N+](=O)[O-])c2)cc1`?
AHR act: 7; H9c2 protect: -7; Mot1-301 SUMO: -1; NTR1 agonist: 8; AI-2 QS modul: 11; GRIN3A LBD mod: 22*

Results for COc1ccc(C(=O)Nc2ccccc2C(=O)Nc2ccccc2)cc1 ?
H9c2 protect: -17

What do the screens show for `CCN(CC)C(=O)c1nc(-c2cccc3ccccc23)no1`?
H9c2 protect: -3

What do the screens show for `COc1cc2c(cc1NC(=O)c1cccc([N+](=O)[O-])c1C)oc1ccccc12`?
AHR act: 1; H9c2 protect: 6; Mot1-301 SUMO: 28; NTR1 agonist: 6; AI-2 QS modul: 5; GRIN3A LBD mod: 20*

What do the screens show for `COc1cccc(-c2nnc(N(C)C(=O)C3CCOC3)s2)c1` (stereo unspecified)?
AHR act: 5; H9c2 protect: 7; Mot1-301 SUMO: 344*; NTR1 agonist: 0; AI-2 QS modul: 19; GRIN3A LBD mod: -3

What do the screens show for `CCOc1ccc(N(Cc2ccc(C(=O)O)cc2)S(=O)(=O)c2ccc(C)cc2)cc1`?
AHR act: -2; H9c2 protect: 4; Mot1-301 SUMO: -23; NTR1 agonist: 0; AI-2 QS modul: 15; GRIN3A LBD mod: 0

How did CCC(=O)NC(=S)Nc1ccccc1F do in these assays?
AHR act: 8; H9c2 protect: -4; Mot1-301 SUMO: 213; NTR1 agonist: 0; AI-2 QS modul: 16; GRIN3A LBD mod: 1

Results for Cc1ccc(NC(=O)c2ccc(Cl)c(S(=O)(=O)NCC3CCCO3)c2)c(O)c1 (stereo unspecified) ?
AHR act: 62*; H9c2 protect: -4; Mot1-301 SUMO: 5; NTR1 agonist: 3; AI-2 QS modul: 34; GRIN3A LBD mod: -6

How did CCOc1ccc(NC(=O)CN(C)C(=O)c2ccccc2OCCOc2ccccc2)cc1OCC do in these assays?
AHR act: 2; H9c2 protect: 17; Mot1-301 SUMO: -9; NTR1 agonist: -1; GRIN3A LBD mod: 1

Results for O=C(NC(c1ccc(-c2ccccc2)cc1)c1cnccn1)C1CCN(Cc2ccc3c(c2)OCO3)CC1 (stereo unspecified) ?
H9c2 protect: -26

What do the screens show for `CO[C@H]1C=CO[C@@]2(C)Oc3c(C)c(O)c4c(O)c(c(C=NN5CCN(C)CC5)c(O)c4c3C2=O)NC(=O)C(C)=CC=C[C@H](C)[C@H](O)[C@@H](C)[C@@H](O)[C@@H](C)[C@H](OC(C)=O)[C@@H]1C`?
AHR act: -2; H9c2 protect: 7; Mot1-301 SUMO: 4; NTR1 agonist: 6; AI-2 QS modul: -119*; GRIN3A LBD mod: -3

How did C/C(=N\Nc1ccccc1)c1cccc(N)c1 do in these assays?
H9c2 protect: 4; Mot1-301 SUMO: 98; NTR1 agonist: 2; AI-2 QS modul: 15; GRIN3A LBD mod: -1

Results for Cn1c(C(=O)N2CCC(C(=O)NCc3ccccc3)CC2)cc2sccc21 ?
AHR act: 0; H9c2 protect: 1; Mot1-301 SUMO: 4; NTR1 agonist: 1; AI-2 QS modul: 15; GRIN3A LBD mod: -2
